CHRM1 PAM = potentiates human M1 receptor response to acetylcholine; P11229; CHO-K1 hM1, Fluo-8 calcium fluorescence, ACh EC20; 0% = ACh EC20, 100% = maximal ACh; activation, % at 3 µM; actives 0.088% (n = 360,000); in the data active means activation above about 19%, passing the limit was not always enough
Target sequence (P11229 whole entry, looked up): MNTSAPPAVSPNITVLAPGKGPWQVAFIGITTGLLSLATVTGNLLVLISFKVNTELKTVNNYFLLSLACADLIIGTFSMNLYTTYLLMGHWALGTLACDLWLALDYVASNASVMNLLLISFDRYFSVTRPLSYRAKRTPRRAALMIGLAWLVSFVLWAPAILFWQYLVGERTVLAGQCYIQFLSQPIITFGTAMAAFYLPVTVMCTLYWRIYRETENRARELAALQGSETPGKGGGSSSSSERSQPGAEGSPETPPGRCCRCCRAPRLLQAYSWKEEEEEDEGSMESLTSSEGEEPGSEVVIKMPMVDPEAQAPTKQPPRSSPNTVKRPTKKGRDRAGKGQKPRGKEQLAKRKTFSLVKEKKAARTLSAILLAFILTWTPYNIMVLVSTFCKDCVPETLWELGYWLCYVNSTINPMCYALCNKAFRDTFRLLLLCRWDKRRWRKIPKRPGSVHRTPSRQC
M4 antag = blocks acetylcholine activation of human M4 receptor | P08173 | actives 0.73% (n = 360,000) | AID 624125 | inhibition, % at 3 µM | CHO-hM4 cells, ACh EC80, Fluo-8 calcium fluorescence;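 active means inhibition above its plate's cutoff, the mean inhibition of sample wells plus 3 SD, cut at about 27% in these data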
CHRM4 agonist = agonists of human muscarinic M4 receptor (CHRM4); CHO-K1 hM4/Gqi5, Fluo-8 calcium fluorescence; vehicle 0%, full acetylcholine response 100%; P08173; activation, % at 3 µM; actives 0.14% (n = 360,000); AID 624127;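 active means activation above the run mean over all test wells plus 3 SD, cut at about 32% in these data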;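 further: peak over basal fluorescence ratio per well then scaled between controls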
CHRM1 antagonist = antagonists of human M1 muscarinic receptor. P11229. CHO-K1 hM1, Fluo-8 calcium fluorescence, ACh EC80 antagonist. inhibition, % at 3 µM. actives 1.3% (n = 360,000). AID 588852;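 active means percent inhibition above its own plate's cutoff, namely the mean of that plate's compound wells plus 3 SD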;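 further: peak over basal fluorescence ratio during 140 s after agonist addition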
M4 PAM = CHRM4 positive allosteric modulation; P08173; CHO-K1 hM4/Gqi5, Fluo-8 calcium fluorescence, ACh EC20; 0% = ACh EC20, 100% = maximal ACh; activation, % at 3 µM; actives 0.4% (n = 360,000); AID 624126;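 active means activation above its plate's cutoff, the mean activation of sample wells plus 3 SD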
M1 ag = agonists of human M1 muscarinic receptor | P11229 | CHO-K1 hM1, Fluo-8 calcium fluorescence, agonist mode; 0% DMSO, 100% acetylcholine EC100 | activation, % at 3 µM | actives 0.33% (n = 360,000);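 active means activation above the run's mean compound activation plus 3 SD, cut at about 16% in these data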;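 further: peak over basal fluorescence ratio within a 140 s kinetic read after compound addition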
A number is an active result; i = inactive. A selection: hits, their analogues and other compounds. The true share with any hit is near 2.2%.

SMILES | CHRM1 PAM | M4 antag | CHRM4 agonist | CHRM1 antagonist | M4 PAM | M1 ag
O=[N+]([O-])c1cccc(OCCN2CCC(Cc3ccccc3)CC2)c1 | i | i | i | 91.2 | i | i
COc1ccc(NC(=O)COc2ccc(/C=N/O)cc2OC)cc1 | i | i | i | i | i | i
C#Cc1cccc(Nc2nc(NCCOC)nc3ccsc23)c1 | i | i | i | i | i | i
CN(CC(O)COc1ccccc1F)C1CCCCC1 (configuration not stated) | i | i | i | i | i | i
O=C(Nc1cccc(S(=O)(=O)N2CCCCC2)c1)c1cccs1 | i | i | i | i | i | i
Cc1ccc(NC(=O)c2ccnc(C(C)(C)C)c2)cc1 | i | i | i | i | i | i
COc1ccc(CN2C[C@@H](CO)O[C@@H](n3cnc4c(N5CCCC5)ncnc43)C2)cc1 | i | i | i | i | 17 | i
CCCCCCCCCCOC(=O)Cn1c(COc2cccc(C)c2)[n+](C)c2ccccc21 | i | 38.0 | i | 36.2 | i | i
COc1cccc(-c2ccc(NC(=O)C3CCCN(CCCn4nc(C)cc4C)C3)cc2)c1 (configuration not stated) | i | i | i | 49.5 | i | i
COCCC1CCCCN1C(=O)c1cc(COc2ccc(-n3cncn3)cc2)on1 (configuration not stated) | i | i | i | 31 | i | i
C/C(=N\NC(=O)Cc1cccn1C)c1ccc([N+](=O)[O-])cc1 | i | i | i | i | i | i
COc1cccc(-c2ccc(NC(=O)C3CCCN(Cc4ccco4)C3)cc2)c1 (configuration not stated) | i | i | i | i | i | i
CC1Cc2nc(SCC(=O)NCc3ccccc3)n(Cc3ccccc3)c(=O)c2S1 (configuration not stated) | i | 38 | i | 53 | i | i
COc1ccc(N(CC(=O)Nc2ccc3c(c2)OCO3)S(C)(=O)=O)c(OC)c1 | i | i | i | i | i | i
Cc1ccc(CN2CCN(/N=C\c3cccc([N+](=O)[O-])c3)CC2)cc1 | i | i | i | i | i | i
CCCCOc1cccc(C(=O)Nc2ccc(N3CCN(CC)CC3)cc2)c1 | i | i | i | 75.2 | i | i
O=C(Nc1cccc(Cl)c1)Nc1nc(-c2ccc(Cl)cc2)cs1 | i | i | i | 30 | i | i
COC(=O)C1=CN(c2ccc(OC)cc2)C=C(C(=O)OC)C1c1ccc([N+](=O)[O-])cc1 | i | i | i | i | 20 | i
O=C(NC1CC2CCCC(C1)N2Cc1ccccc1)c1cccc(F)c1 (configuration not stated) | i | i | i | 49 | i | i
O=C1CC(=C(c2ccccc2)c2ccccc2)C(=O)N1CCCN1CCN(c2cccc(Cl)c2)CC1 | i | 28.1 | i | 38.5 | i | i
O=C(C[C@H]1C/C=C\C[C@H](Cc2ccc(F)cc2)C(=O)O[C@@H](c2ccccc2)CNC1=O)N[C@H](CO)Cc1ccccc1 | i | i | 39.4 | i | i | 36.8
Cn1c(=O)c2[nH]c(N3CCN(c4cccc(O)c4)CC3)nc2n(C)c1=O | i | i | i | i | i | i
CCOC(=O)c1cc2c(ccn2C)n1Cc1ccc(C#N)cc1 | i | i | i | i | i | i
COc1ccc(C(=O)/C=C/C(=O)N(CC(=O)NC2CCCCC2)Cc2ccccc2)c(O)c1 | i | i | i | i | i | i
Cc1ccc(Cl)cc1-c1cc(C(=O)NCc2ccco2)[nH]n1 | i | i | i | i | i | i
SMILES | CHRM1 PAM | M4 antag | CHRM4 agonist | CHRM1 antagonist | M4 PAM | M1 ag
CN(C)c1ccc(/C=C/C(=O)c2c(O)c3ccccc3oc2=O)cc1 | i | i | i | i | i | 29.6
Cc1ccc(C(=O)N2CCN(c3ccccn3)CC2)cc1C | i | i | i | i | 15 | i
N=c1sccn1CC(=O)Nc1cc(S(=O)(=O)N2CCCCC2)ccc1Cl | i | i | i | i | i | i
O=C(c1cc(-c2ccco2)nc2ccccc12)N1CCCC(C(F)(F)F)C1 (configuration not stated) | i | i | i | i | i | i
C#CCOCCOCCOCCNc1nc(N2CCN(C(=O)CCCCCCCCCCNC(=O)[C@@H](CCC(=O)O)n3cc(CCCCCN)nn3)CC2)nc(N2CCN(C(=O)CCCCCCCCCCNC(=O)[C@H]([C@@H](C)CC)n3cc(CCCCCN)nn3)CC2)n1 | i | i | i | i | i | 18.3
COc1ccc(N=Cc2c(O)c3ccccc3n2C(C)=O)cc1 | i | i | i | i | i | i
CCOC(=O)c1[nH]c2ccc(Br)cc2c1NC(=O)CCN1CCC(C)CC1 | i | i | i | 31.9 | i | i
CC(=O)c1c(C)oc2ccc(N(C(C)=O)S(=O)(=O)c3ccc(F)cc3C)cc12 | i | i | i | i | i | i
COc1ccccc1NC(=O)c1ccc(-n2ccnc2)c([N+](=O)[O-])c1 | i | i | i | i | i | i
Cc1ccccc1NC(=O)c1cccc(S(=O)(=O)N2CCOCC2)c1 | i | i | i | i | i | i
COCCOC1CCN(C(=O)c2cc(COc3ccc(-n4cncn4)cc3)on2)CC1 | i | i | i | i | i | i
CCN(CC)CCNC(=O)c1ccc(NC(=O)c2cc(S(=O)(=O)N3CCCCC3)ccc2C)cc1 | i | 69 | i | 94 | i | i
COc1ccc(-c2cc(C(=O)N3CCN(c4ncccn4)CC3)c3ccccc3n2)cc1OC | i | i | i | i | i | i
CN1CCC(N(C)C(=S)Nc2ccc(SC(F)F)cc2)CC1 | i | i | i | i | i | 17.9
O=C(Nc1ccc(F)cc1)Nc1ccccc1NS(=O)(=O)c1cccs1 | i | i | i | i | i | i
CC1CC1c1ccc(/C=C(\C#N)C(=O)Nc2cc(Cl)ccc2Cl)o1 (configuration not stated) | i | i | i | i | 20.8 | i
CCCN1CCN(CCCNC(=O)Cn2nc(-c3ccc(Cl)cc3)ccc2=O)CC1 | i | i | i | i | i | i
CCC(C)CCN1C(N(C)C)=NC[C@@H]1C (some centres not stated) | i | 39.1 | i | i | i | i
N#CCC(=O)N1CCn2c1nc1ccccc12 | i | i | i | i | i | i
COc1ccccc1CNC(=O)c1cccc(S(=O)(=O)N2CCN(C)CC2)c1 | i | i | i | i | i | i
CSc1ccc(CN(C)C(=O)C(c2ccccc2)c2ccccc2)cc1 | i | i | i | i | i | i
CCN(CC)Cc1cc(NC2=NS(=O)(=O)c3ccccc32)ccc1OC(=O)C(C)C | i | i | i | i | i | i
FC(F)Oc1ccc(NC(=S)NCC2COc3ccccc3O2)cc1 (configuration not stated) | i | i | i | i | i | i
COc1cc(Cl)ccc1OCc1cc(C(=O)N(C)CC2CCCCO2)no1 (configuration not stated) | i | i | i | i | i | i
CCN1C(=NCC2CC2)N[C@@H](c2cccc(C(F)(F)F)c2)C(C(=O)OC)=C1C | i | i | i | i | i | i
COC1OC(COC(=O)c2ccccc2)C(OC(=O)c2ccccc2)C1OC(=O)c1ccccc1 (configuration not stated) | i | i | i | i | i | i

Screening data from PubChem BioAssay.
